What all share (conditions): concentration: 1 μM, replicates: in singlicate; n = 1
In test [1] the test system is ULK2.
For test [2], the system named is ULK3.
Test [3] relates to T1, VEGFR2.
T1 construct: gene KDR

Test [4] has as its system T2, VPS34.
T2 construct: gene PIK3C3

Test [5] concerns VRK2.
Test [6] relates to WEE1.
Test [7] concerns WEE2.
Test [8] relates to WNK1.
The test system of test [9] is WNK2.
In test [10] the test system is WNK3.
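Note: KINOMEscan kinase panel screen.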

As for `CCc1nc(-c2cccc(N(C)S(=O)(=O)c3ccccc3)c2)c(-c2ccnc(Nc3ccc(N4CCN(C(C)=O)CC4)nc3)n2)s1` [GSK1645895], the “%Inh” value in [1] amounted to 0%; in test [2], 9%; in [3], 31%; in test [4] it was 0%; in [5] it was 0%; in test [6] it was 0%. The “%Inh” value in [7] was determined as 0%; in test [8] it was 3%; in test [9], 0%; in test [10], 16%.

Consider `FC(F)(F)c1cc(Nc2nccc(-c3c(-c4ccc(Cl)cc4)nn4ncccc34)n2)ccc1Cl` [GW829351], for which the “%Inh” value in [1] is reported as 6%; in test [2], 0%; in [3], 0%; in test [4], 2%; in test [5] it was 56%; in [6], 9%. Besides, the “%Inh” value in test [7], in test [8], in test [9] and in test [10] was 0% each time.

As to `CCc1nc(-c2cccc(C)c2)c(-c2ccnc(NC(=O)c3ccccc3)c2)s1`, the “%Inh” value in test [1] is on record as 9%; in test [2] it was 14%; in [3], 0%; in test [4], 14%; in [5], 0%; in test [6], 0%. Moreover, the “%Inh” value in [7] is reported as 10%; in test [8] it was 0%; in test [9], 59%; in test [10] it was 0%.

With `Cl.Fc1ccccc1COc1ccc(Nc2ncnc3ccc(-c4nnc(C(F)(F)F)o4)cc23)cc1Cl` [GW424170], the “%Inh” value stood at 0% in test [1]; 6% in test [2]; 4% in test [3]; 0% in test [4]; 0% in test [5]; 3% in test [6]. The “%Inh” value in test [7] worked out at 5%; in [8], 7%; in [9], 0%; in test [10], 15%.

In the case of `CNc1nccc(-c2c(-c3ccc(F)cc3)ncn2CCCN2CCOCC2)n1` [SB-222516], the “%Inh” value in test [1] came out at 0%; in [2], 17%; in test [3], 0%; in [4] it was 0%; in [5] it was 0%; in [6], 0%. The “%Inh” value in test [7] was found to be 9%; in test [8] it was 1%; in test [9] it was 0%; in test [10], 0%.

In the case of `CS(=O)(=O)CCNCc1nc(-c2ccc3ncnc(Nc4ccc(OCc5cccc(F)c5)c(Cl)c4)c3c2)cs1.Cl` [GW583340], the “%Inh” value amounted to 0% in [1]; 0% in [2]; 1% in test [3]; 0% in test [4]; 0% in test [5]; 9% in test [6]. Further, the “%Inh” value in test [7] was found to be 0%; in test [8], 4%; in test [9] it was 9%; in test [10] it was 18%.

Turning to `Nc1nc(-c2ccc3c(N)n[nH]c3c2)cc(N2CCC[C@@H](C(=O)Nc3ccccc3)C2)n1.O=C(O)C(F)(F)F.O=C(O)C(F)(F)F` [GSK2288359], the “%Inh” value in test [1] was 3%; in test [2], 13%; in test [3], 18%; in [4], 0%; in [5], 0%; in [6], 8%. The “%Inh” value amounted to 0% in test [7], 11% in test [8], 6% in test [9] and 14% in test [10].

On to `Cl.c1ccc(Cn2ncc3cc(Nc4ncnc5ccccc45)ccc32)cc1` [GW273749], for which the “%Inh” value in [1] worked out at 0%; in test [2], 5%; in test [3], 20%; in test [4], 0%; in test [5], 0%; in test [6] it was 10%. Further, the “%Inh” value in test [7] was 3%; in [8], 3%; in test [9], 3%; in [10] it was 0%.

As to `CN1CCC(n2cnc(-c3ccc(F)cc3)c2-c2ccnc(NC3CCNCC3)n2)CC1` [SB-229482], the “%Inh” value in test [1] was determined as 4%; in [2], 19%; in [3], 0%; in test [4], 50%; in [5], 18%; in test [6], 0%. The “%Inh” value in test [7] is listed as 30%; in test [8], 21%; in test [9], 0%; in test [10], 49%.

Regarding `Cl.O=S(=O)(c1cccc(F)c1)c1ccc(Nc2ncnc3cc(Br)sc23)cc1Cl` [GSK306886], the “%Inh” value is given as 0% in test [1]; 8% in test [2]; 3% in test [3]; 0% in test [4]; 0% in [5]; 20% in test [6]. Moreover, the “%Inh” value turned out to be 9% in test [7], 4% in test [8], 9% in test [9] and 0% in [10].

Consider `Clc1ccc(-c2cc(-c3c[nH]nc3-c3ccccn3)ccn2)cc1` [GW681251], for which the “%Inh” value worked out at 0% in test [1]; 1% in test [2]; 0% in test [3]; 0% in test [4]; 11% in test [5]; 18% in [6]. In addition, the “%Inh” value turned out to be 0% in test [7], 16% in test [8], 0% in [9] and 19% in test [10].

For `Nc1nc(-c2ccccn2)c(-c2ccnc3ccccc23)s1` [GW548057], the “%Inh” value in [1] is listed as 0%; in test [2], 13%; in test [3], 12%; in [4], 9%; in test [5], 62%; in test [6] it was 13%. The “%Inh” value in test [7] was found to be 0%; in [8] it was 15%; in test [9], 11%; in test [10] it was 50%.

For the compound `Cc1ccc(NC(=O)c2cccc(C#N)c2)cc1-c1ccc(C(=O)Nc2ccncc2)cc1` [GSK1398463], the “%Inh” value in [1] worked out at 0%; in test [2], 15%; in [3], 11%; in [4], 0%; in test [5], 0%; in [6], 0%. Moreover, the “%Inh” value worked out at 0% in test [7], 17% in [8], 6% in test [9] and 18% in [10].

Consider `COC(=O)c1c(-c2ccccc2)c2cc(Cl)ccc2c(=O)n1Cc1ccc(S(C)(=O)=O)cc1`, for which the “%Inh” value in test [1] is 0%; in [2], 0%; in [3], 0%; in test [4], 0%; in test [5], 10%; in test [6], 0%. Moreover, the “%Inh” value was 0% in test [7], 0% in test [8], 4% in [9] and 0% in [10].

On to `Cn1cc(-c2ccc3c(c2)CCN3C(=O)Cc2cccc(C(F)(F)F)c2)c2c(N)ncnc21` [GSK2606414], for which the “%Inh” value came to 0% in test [1]; 3% in test [2]; 0% in [3]; 22% in test [4]; 20% in test [5]; 0% in test [6]. Moreover, the “%Inh” value in test [7] amounted to 19%; in test [8] it was 3%; in [9], 7%; in test [10] it was 0%.

For the compound `N#Cc1ccc(Oc2ccc(Nc3ncnc4cc[nH]c34)cc2Cl)cc1`, the “%Inh” value is listed as 34% in test [1]; 30% in [2]; 12% in [3]; 0% in [4]; 3% in test [5]; 28% in [6]. The “%Inh” value in [7] stood at 8%; in [8], 0%; in test [9], 7%; in test [10], 0%.

(Values after paper PMC5540273 (PLoS ONE, 2017).)
